Assay in all cases: NCI-60 one-dose screen, 48 h (100 = growth as untreated, 0 = no growth, -100 = all killed)
Details in all cases: 10 µM unless noted

Experiment [1] concerns T-47D breast.
Experiment [2] concerns BT-549 breast.
Experiment [3] deals with MDA-MB-435 melanoma.
Experiment [4] relates to SW-620 colon.
The subject of experiment [5] is MCF7 breast.
The subject of experiment [6] is HCT-116 colon.
For experiment [7], the system named is HCC-2998 colon.
Experiment [8] concerns KM12 colon.

Compounds without any hit were thinned out: in the full panel of roughly 83,000, 20% have a hit.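 Compound tested at a single concentration for 48 hours in 96-well plates; a percent growth value below 10 was scored as active.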 Unmarked numbers belong to inactive results. Activity calls are given as the source filed them.

Consider `CCCCO[C@@H]1C=C2[C@H]3CC(C)(C)C(=O)C[C@]3(C(=O)O[C@@H]3O[C@H](CO[C@@H]4O[C@H](CO)[C@@H](OC5OC(C)C(O)C(O)C5O)[C@H](O)[C@H]4O)[C@@H](O)[C@H](O)[C@H]3O)CC[C@@]2(C)[C@]2(C)CC[C@H]3C(C)(C)C(=O)CC[C@]3(C)[C@@H]12` (stereo not given in full), for which the growth was 67.4% in experiment [1]; 57.6% in experiment [2]; 51.9% in experiment [3]; 67.5% in experiment [4]; 55.5% in experiment [5]; 64.9% in experiment [6]. In addition, the growth was 82.7% in experiment [7] and 75.2% in experiment [8].
As for `O=C(Nc1ccc(Nc2ccncc2)cc1)c1ccc(Nc2ccnc3ccc([N+](=O)[O-])cc23)cc1`, the growth in experiment [1] was 122%; in experiment [2], 107%; in experiment [3] it was 104%; in experiment [4], 105%; in experiment [5] it was 91.9%; in experiment [6], 97%. Moreover, the growth in experiment [7] was 76.7%; in experiment [8], 90.1%.
For the compound `O=C(/C=C/c1cccc(Oc2ccccc2)c1)c1ccc(Nc2nc(Nc3ccc(F)cc3)nc(Nc3ccc(Cl)cc3)n2)cc1`, the growth is 95.4% in experiment [1]; 104% in experiment [2]; 112% in experiment [3]; 104% in experiment [4]; 89.6% in experiment [5]; 95.1% in experiment [6]. For the same compound, the growth is 67.1% in experiment [7] and 105% in experiment [8].
Regarding `CN(C)CCCn1c2c(c3ccncc3c1=O)C(=O)c1ccccc1-2`, the growth was -12.3% (active) in experiment [1]; 3.87% (active) in experiment [2]; 7.89% (active) in experiment [3]; -28.1% (active) in experiment [4]; 1.65% (active) in experiment [5]; -18.7% (active) in experiment [6]. The values for the growth in experiment [7] and in experiment [8] were 25.6% and -12.6% (active), respectively.
For the compound `CC(C)C1C2=C(NCCN1C(=O)c1ccncc1)C(C)(C)N(Cc1ccccc1)C2=O` (stereo not given), the growth in experiment [1] is 103%; in experiment [2], 104%; in experiment [3] it was 104%; in experiment [4] it was 105%; in experiment [5] it was 95.5%; in experiment [6] it was 92.8%. Besides, the growth in experiment [7] is 100%; in experiment [8], 97.6%.
Take `COCCn1cc(-c2nc(-c3c[nH]c4ncccc34)cs2)c2ccccc21`: the growth is 4.79% (active) in experiment [1]; 43.2% in experiment [2]; 7.74% (active) in experiment [3]; 68.6% in experiment [4]; 9.03% (active) in experiment [5]; 66.5% in experiment [6]. Besides, the growth is 34.4% in experiment [7] and 16.4% in experiment [8].
With `O=C(CN1C(=O)S/C(=C\C(Cl)=C\c2ccccc2)C1=O)NC1CCS(=O)(=O)C1` (stereo not given), the growth in experiment [1] is 15.7%; in experiment [2] it was 76.5%; in experiment [3] it was 66.2%; in experiment [4], 22.6%; in experiment [5] it was 13.7%; in experiment [6], 5.67% (active). For the same compound, the growth in experiment [7] is 103%; in experiment [8], 65.4%.
For the compound `COc1ccc(-c2nc3ccc(C)cc3c3c2c(=O)n(C)c(=O)n3C)cc1OC`, the growth was 106% in experiment [1]; 120% in experiment [2]; 90% in experiment [3]; 103% in experiment [4]; 97.7% in experiment [5]; 105% in experiment [6]. Further, the values for the growth in experiment [7] and in experiment [8] were 98.2% and 116%, respectively.
Consider `N#CC1=C(N)Oc2c(sc3c(F)cccc23)C1c1ccc([N+](=O)[O-])cc1` (stereo not given), for which the growth in experiment [1] is -3.63% (active); in experiment [2], -48.3% (active); in experiment [3] it was -28.7% (active); in experiment [4] it was -33.7% (active); in experiment [5], -18.1% (active); in experiment [6] it was -84.8% (active). The growth is -40.8% (active) in experiment [7] and -32.4% (active) in experiment [8].
As for `Cc1cc(C(=O)CCCC(=O)c2cc(C)c(O)c(C)c2)cc(C)c1O`, the growth in experiment [1] was 84.6%; in experiment [2], 112%; in experiment [3] it was 101%; in experiment [4], 98.9%; in experiment [5], 86.5%; in experiment [6] it was 86.8%. Besides, the values for the growth in experiment [7] and in experiment [8] were 46% and 102%, respectively.
Turning to `CN1c2ccccc2S(=O)(=O)n2c(SCC(=O)Nc3nc4ccc(F)cc4s3)nnc21`, the growth in experiment [1] was 112%; in experiment [2], 122%; in experiment [3] it was 117%; in experiment [4], 107%; in experiment [5], 88.2%; in experiment [6], 110%. Besides, the growth in experiment [7] was 128%; in experiment [8], 97.7%.
Regarding `CNC(=O)c1cc(Oc2ccc3c(c2)sc2nc(-c4ccc(NC(=O)[C@@H](NC(=O)OC)C(C)C)cc4)cn23)ccn1`, the growth in experiment [1] was 8.68% (active); in experiment [2], 14.2%; in experiment [3], 38.5%; in experiment [4] it was 84.3%; in experiment [5] it was 51.6%; in experiment [6] it was 55%. Also, the growth in experiment [7] is 93.4%; in experiment [8] it was 32.8%.
Regarding `C=C(C)[C@@H]1CC[C@]2(C(=O)N3CCN(C)CC3)CC[C@]3(C)[C@H](CC[C@@H]4[C@@](C)(CCC(=O)O)[C@H](C(=C)C)CC[C@]43C)[C@@H]12`, the growth in experiment [1] is 85.7%; in experiment [2], 96.8%; in experiment [3] it was 93.6%; in experiment [4], 99.7%; in experiment [5], 82.8%; in experiment [6], 68.2%. Moreover, the growth was 93.8% in experiment [7] and 68.7% in experiment [8].
Regarding `COc1ccc(C(c2cc(OC)c(OC)c(OC)c2)N2CCCCC2)cc1` (stereo not given), the growth in experiment [1] is 33.6%; in experiment [2], 49.7%; in experiment [3], -21.8% (active); in experiment [4], 14.5%; in experiment [5], 23.6%; in experiment [6], 29.1%. For the same compound, the growth in experiment [7] is 79.6%; in experiment [8], 30.2%.
As for `CC1(C)CC[C@]23CC[C@]4(C)[C@H](CC[C@@H]5[C@@]6(C)C/C(=C/O)C(=O)C(C)(C)[C@@H]6CC[C@]54C)[C@H]2[C@H]1OC3`, the growth in experiment [1] was 114%; in experiment [2], 111%; in experiment [3] it was 97.7%; in experiment [4], 103%; in experiment [5], 85.7%; in experiment [6] it was 105%. Further, the values for the growth in experiment [7] and in experiment [8] were 110% and 114%, respectively.

Source of the values: PubChem BioAssay (NCI).
